# Reference: PubChem BioAssay (Tox21)
# Where “and” joins values, the source holds several entries; their conditions need not be identical. Identical values can stand only once. Inconclusive results are not listed. A call without a number means that no potency is given here. The source holds several records for some structures; these can differ, active in one and inactive in another. Calls of active or inactive are those of the source. Unless noted, the call rests on the fitted dose curve; in most records, active means well fitted curve in the direction sought with a large enough effect in the repeat runs; inconclusive means weak or mixed curves; inactive means no such curve, though single readings can be large; an effect the other way counts as inactive or inconclusive.
# Columns and labels:
# [1] = qHTS assay to identify small molecule antagonists of the peroxisome proliferator-activated receptor delta (PPARd) signaling pathway - cell viability counter screen (AID 743213); further: nearly all actives have a fitted effect of over 50% in size; further: potency means the concentration at half of the fitted maximal effect
# Procedure, shortened: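 PPARd-bla HEK293H cells (3000/well) got compound plus 300 nM L165041 agonist for 17 h at 37 C. Viability in the same wells came from CellTiter-Glo luminescence after 30 min at room temperature.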
# [2] = target: Peroxisome proliferator-activated receptor delta (Homo sapiens) (UniProt Q03181); test: qHTS assay to identify small molecule antagonists of the peroxisome proliferator-activated receptor delta (PPARd) signaling pathway (AID 743215; active means well fitted inhibition curve with a large enough effect in the signal ratio in the repeat runs, not every such curve was filed as active; the % refers to the signal ratio;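 further: cells stimulated with agonist L165041 at 300 nM final during compound exposure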; further: potency means the concentration at half of the fitted maximal effect)
# Procedure, shortened: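 Cells: HEK293H with a UAS-driven beta-lactamase reporter responsive to PPARd. Compounds were co-added with L165041 (300 nM, final) and incubated 17 h at 37 C before a 2 h room-temperature FRET substrate step and fluorescence reading.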
# [3] = qHTS assay to identify small molecule agonists of the farnesoid-X-receptor (FXR) signaling pathway - cell viability counter screen (AID 743218); further: nearly all actives have a fitted effect of over 45% in size; further: potency means the concentration at half of the fitted maximal effect
# Procedure, shortened: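 Cells were seeded, left 5 h at 37 C and 5% CO2, then dosed with compound in DMSO for 16 h. After the beta-lactamase FRET read, CellTiter-Glo was added and luminescence measured 30 min later.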
# [4] = qHTS assay to identify small molecule antagonists of the farnesoid-X-receptor (FXR) signaling pathway - cell viability counter screen (AID 743221; active means well fitted cell-killing curve with a large enough effect in the repeat runs, not every such curve was filed as active; further: nearly all actives have a fitted effect of over 50% in size; further: potency means the concentration at half of the fitted maximal effect)
# Procedure, shortened: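 Cytotoxicity counter screen run in the FXR-bla reporter wells: HEK 293T cells exposed to compound with 50 uM (final) chenodeoxycholic acid for 16 h, 37 C, then viability measured by CellTiter-Glo luminescence after 30 min, room temperature.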
# [5] = qHTS assay to identify small molecule agonists of the vitamin D receptor (VDR) signaling pathway - cell viability counter screen (AID 743224); further: nearly all actives have a fitted effect of over 50% in size; further: potency means the concentration at half of the fitted maximal effect
# Procedure, shortened: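 Cells: VDR-bla, 2,000/well, settled 4 h. Treatment: compounds in DMSO, 16 h, 37C/5% CO2. Readout: CellTiter-Glo luminescence after 30 min RT.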
# [6] = qHTS assay to identify small molecule antagonists of the vitamin D receptor (VDR) signaling pathway - cell viability counter screen (AID 743225); further: nearly all actives have a fitted effect of over 50% in size; further: potency means the concentration at half of the fitted maximal effect
# Procedure, shortened: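 Cytotoxicity counter screen read by CellTiter-Glo luminescence (30 min, room temperature) in the same wells as the VDR-bla antagonist readout. HEK 293T VDR-UAS-bla cells had 16 h at 37C with compound and 3 nM (final) 1-alpha,25-dihydroxyvitamin D3, then 2 h with FRET substrate.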
# [7] = qHTS assay to identify small molecule agonists of the NFkB signaling pathway - cell viability counter screen (AID 1159515; calls by dose curve; further: nearly all actives have a fitted effect of over 55% in size; further: potency means the concentration at half of the fitted maximal effect)
# Procedure, shortened: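 Cells are seeded (2,000 NFkB-bla ME-180 per well), rested overnight, and dosed with DMSO-dissolved compounds for 5 hr at 37 C. Viability is then read by CellTiter-Glo luminescence after 30 min at room temperature.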
# [8] = qHTS assay to identify small molecule agonists of the AP-1 signaling pathway - cell viability counter screen (AID 1159525; calls by dose curve; further: nearly all actives have a fitted effect of over 55% in size; further: potency means the concentration at half of the fitted maximal effect)
# Procedure, shortened: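 Each titration point was normalised to DMSO and tetra n-octyl ammonium bromide controls. The read was Cell Titer Glo luminescence after 30 min at RT, following 5 h compound exposure of ME-180 AP-1-bla cells at 37 °C.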
# [9] = qHTS assay to identify small molecule agonists of the peroxisome proliferator-activated receptor delta (PPARd) signaling pathway - cell viability counter screen (AID 743211); further: nearly all actives have a fitted effect of over 55% in size; further: potency means the concentration at half of the fitted maximal effect
# Procedure, shortened: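 Viability was measured as CellTiter-Glo luminescence (30 min, room temperature) in the same wells as the beta-lactamase readout. GeneBLAzer PPARd UAS-bla HEK293H cells received compound after 5 h plating and were incubated 17 h at 37 C.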
# [10] = target: Vitamin D3 receptor (Homo sapiens) (UniProt P11473); test: qHTS assay to identify small molecule agonists of the vitamin D receptor (VDR) signaling pathway (AID 743222; calls by dose curve)
# Procedure, shortened: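 Cells carrying a VDR-driven beta-lactamase reporter are seeded at 2,000 per well and rested 4 h. Compounds in DMSO are added for 16 h at 37C, and FRET substrate fluorescence is measured after 2 h at room temperature.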
# [11] = qHTS assay to identify small molecule agonists of the endoplasmic reticulum stress response signaling pathway (AID 1159516; active means well fitted activation curve with a large enough effect in the signal ratio in the repeat runs, not every such curve was filed as active; the % refers to the signal ratio)
# Procedure, shortened: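 Cells are seeded at 1,500 per well and incubated overnight. Compounds in DMSO are added for 5 hr at 37 C, then beta-lactamase FRET substrate for 2 hr at room temperature, and fluorescence at 460 and 530 nm is measured.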
# [12] = qHTS assay to identify small molecule agonists of the endoplasmic reticulum stress response signaling pathway - cell viability counter screen (AID 1159517; calls by dose curve)
# Procedure, shortened: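 Cpd-treated ESRE-bla HeLa (5 hr, 37 C) → LiveBLAzer 2 hr RT → CellTiter-Glo 30 min RT → luminescence.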
# [13] = qHTS assay to identify small molecule antagonists of the retinoid-related orphan receptor gamma (ROR-gamma) signaling pathway - cell viability counter screen (AID 1159520); further: nearly all actives have a fitted effect of over 50% in size; further: potency means the concentration at half of the fitted maximal effect
# Procedure, shortened: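 Tet-on ROR gamma CHO cells (1,000/well) were plated 4 hr, given compounds in DMSO for 2 hr at 37 C, then induced with 1 uM final doxycycline for 16 hr. Viability was read as ATP by CellTiter-Glo luminescence after 30 min.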
# [14] = target: Nuclear receptor ROR-gamma (Homo sapiens) (UniProt P51449); test: qHTS assay to identify small molecule antagonists of the retinoid-related orphan receptor gamma (ROR-gamma) signaling pathway (AID 1159521; further: nearly all actives have a fitted effect of over 50% in size; further: potency means the concentration at half of the fitted maximal effect)
# Procedure, shortened: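 Antagonist read-out: drop in luminescence (ONE-Glo) from an RORE-LUC reporter in CHO cells with doxycycline-inducible ROR-gamma; 2 hr compound pretreatment, 1 uM doxycycline, 16 hr incubation at 37 C.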
# [15] = qHTS assay to identify small molecule agonists of the AP-1 signaling pathway (AID 1159526; calls by dose curve)
# [16] = target: Retinoic acid receptor RXR-alpha (Homo sapiens) (UniProt P19793); test: qHTS assay to identify small molecule agonists of the RXR signaling pathway (AID 1159527; calls by dose curve; further: nearly all actives have a fitted effect of over 35% in size)
# Procedure, shortened: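 Agonist-mode beta-lactamase reporter assay: HEK 293T RXR-alpha-UAS-bla cells treated 16 hr at 37 C with compounds, 9-cis retinoic acid as positive control. LiveBLAzer FRET substrate, 405 nm excitation, 460/530 nm emission.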
# [17] = target: Peroxisome proliferator-activated receptor delta (Homo sapiens) (UniProt Q03181); test: qHTS assay to identify small molecule agonists of the peroxisome proliferator-activated receptor delta (PPARd) signaling pathway (AID 743212; calls by dose curve)
# Procedure, shortened: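 Cells expressing a UAS-driven beta-lactamase reporter (PPARd-bla HEK293H) were given test compounds after a 5 h settle and kept at 37 C. Reporter activity was then measured as FRET fluorescence using LiveBLAzer B/G substrate.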
# [18] = target: Bile acid receptor (Homo sapiens) (UniProt Q96RI1); test: qHTS assay to identify small molecule antagonists of the farnesoid-X-receptor (FXR) signaling pathway (AID 743217; active means well fitted inhibition curve with a large enough effect in the signal ratio in the repeat runs, not every such curve was filed as active; the % refers to the signal ratio)
# Procedure, shortened: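 Cells carrying a UAS-driven beta-lactamase reporter (GeneBLAzer FXR-UAS-bla HEK 293T) were plated and rested 5 h at 37 °C. Compounds in DMSO were added alongside chenodeoxycholic acid agonist at 50 uM final and left 16 h at 37 °C before FRET substrate readout.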
# [19] = target: Bile acid receptor (Homo sapiens) (UniProt Q96RI1); test: qHTS assay to identify small molecule agonists of the farnesoid-X-receptor (FXR) signaling pathway (AID 743220; active means well fitted activation curve with a large enough effect in the signal ratio in the repeat runs, not every such curve was filed as active; the % refers to the signal ratio)
# Procedure, shortened: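 FXR-UAS-bla HEK 293T cells carrying a UAS-driven beta-lactamase reporter were plated for 5 h at 37C/5% CO2, then exposed to DMSO-dissolved Tox21 10K compounds for 16 h at 37C. A LiveBLAzer B/G FRET substrate was loaded for 2 h at room temperature before fluorescence reading.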
# [20] = target: Vitamin D3 receptor (Homo sapiens) (UniProt P11473); test: qHTS assay to identify small molecule antagonists of the vitamin D receptor (VDR) signaling pathway (AID 743223; active means well fitted inhibition curve with a large enough effect in the signal ratio in the repeat runs, not every such curve was filed as active; the % refers to the signal ratio)
# Procedure, shortened: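 Antagonist mode: compound added to VDR-bla cells alongside agonist 1alpha,25-dihydroxyvitamin D3 (3 nM final), incubation 16 h at 37C. Read-out is LiveBLAzer FRET fluorescence, 2 h at room temperature.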
# Chain of Vitamin D3 receptor (Homo sapiens) (P11473 whole entry, looked up): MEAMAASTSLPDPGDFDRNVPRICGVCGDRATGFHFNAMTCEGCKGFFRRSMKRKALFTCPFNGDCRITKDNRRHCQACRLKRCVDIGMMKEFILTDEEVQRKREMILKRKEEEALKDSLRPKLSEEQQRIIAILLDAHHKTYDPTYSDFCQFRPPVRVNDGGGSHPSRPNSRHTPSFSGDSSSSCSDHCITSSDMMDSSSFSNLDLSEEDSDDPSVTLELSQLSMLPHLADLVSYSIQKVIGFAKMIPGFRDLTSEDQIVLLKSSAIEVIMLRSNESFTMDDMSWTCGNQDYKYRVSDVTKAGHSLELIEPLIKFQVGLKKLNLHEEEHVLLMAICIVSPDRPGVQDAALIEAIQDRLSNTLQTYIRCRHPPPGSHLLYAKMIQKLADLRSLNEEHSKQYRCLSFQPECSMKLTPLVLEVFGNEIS
# Chain of Retinoic acid receptor RXR-alpha (Homo sapiens) (P19793 whole entry, looked up): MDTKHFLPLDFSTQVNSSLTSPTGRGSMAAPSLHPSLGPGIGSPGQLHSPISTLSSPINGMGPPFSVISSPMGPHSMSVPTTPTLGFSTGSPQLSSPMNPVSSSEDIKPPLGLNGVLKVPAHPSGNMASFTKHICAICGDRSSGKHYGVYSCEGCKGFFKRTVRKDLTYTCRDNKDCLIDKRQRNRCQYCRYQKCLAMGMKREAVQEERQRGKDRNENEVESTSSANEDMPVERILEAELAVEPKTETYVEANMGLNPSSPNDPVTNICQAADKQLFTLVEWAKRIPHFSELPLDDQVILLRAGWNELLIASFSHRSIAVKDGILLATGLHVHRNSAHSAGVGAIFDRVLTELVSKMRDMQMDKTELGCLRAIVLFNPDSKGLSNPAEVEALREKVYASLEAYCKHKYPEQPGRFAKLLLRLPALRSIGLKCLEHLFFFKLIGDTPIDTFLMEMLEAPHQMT
# Chain of Bile acid receptor (Homo sapiens) (Q96RI1 whole entry, looked up): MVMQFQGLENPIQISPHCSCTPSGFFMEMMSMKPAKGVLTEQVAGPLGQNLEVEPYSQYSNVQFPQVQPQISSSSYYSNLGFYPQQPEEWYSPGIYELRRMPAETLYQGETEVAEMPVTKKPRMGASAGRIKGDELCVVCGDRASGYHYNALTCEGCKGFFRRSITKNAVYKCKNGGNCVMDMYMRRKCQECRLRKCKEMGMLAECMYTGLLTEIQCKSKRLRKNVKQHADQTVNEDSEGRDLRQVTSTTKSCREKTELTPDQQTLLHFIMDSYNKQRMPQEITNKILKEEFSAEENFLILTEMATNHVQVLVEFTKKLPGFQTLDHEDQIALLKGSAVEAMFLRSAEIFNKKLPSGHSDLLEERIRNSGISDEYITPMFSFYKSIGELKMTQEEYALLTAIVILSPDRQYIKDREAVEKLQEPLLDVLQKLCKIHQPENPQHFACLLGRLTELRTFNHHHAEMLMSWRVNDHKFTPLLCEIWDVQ
# Chain of Peroxisome proliferator-activated receptor delta (Homo sapiens) (Q03181 whole entry, looked up): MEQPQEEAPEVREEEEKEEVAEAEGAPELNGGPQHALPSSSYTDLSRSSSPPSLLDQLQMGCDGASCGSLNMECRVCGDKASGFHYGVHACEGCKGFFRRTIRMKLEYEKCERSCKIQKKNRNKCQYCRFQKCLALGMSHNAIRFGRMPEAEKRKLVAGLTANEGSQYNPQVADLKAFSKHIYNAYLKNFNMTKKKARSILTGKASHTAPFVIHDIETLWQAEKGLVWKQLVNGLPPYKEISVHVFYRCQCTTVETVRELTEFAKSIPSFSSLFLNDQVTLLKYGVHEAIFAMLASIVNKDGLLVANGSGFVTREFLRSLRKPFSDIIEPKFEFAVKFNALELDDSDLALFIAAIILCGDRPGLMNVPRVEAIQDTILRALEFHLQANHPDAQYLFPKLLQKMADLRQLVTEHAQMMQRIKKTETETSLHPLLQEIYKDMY
Compound,Potency [1],Potency [2],Potency [3],Potency [4],Potency [5],Potency [6],Potency [7],Potency [8],Potency [9],Potency [10],outcome [11],Potency [12],Potency [13],Potency [14],Potency [15],Potency [16],Potency [17],Potency [18],Potency [19],Potency [20]
NC(=O)C1(N2CCCCC2)CCN(CCCN2c3ccccc3CCc3ccc(Cl)cc32)CC1,18.8 µM (active),29.8 µM (active),11.9 µM (active),29.8 µM (active),29.8 µM (active),21.3 µM (active),26.8 µM (active),26.8 µM (active),–,–,–,–,–,–,–,–,–,–,–,–
NC(=O)CC[C@@H]1NC(=O)[C@H](Cc2ccccc2)NC(=O)[C@H](Cc2ccc(O)cc2)NC(=O)CCSSC[C@@H](C(=O)N2CCC[C@H]2C(=O)N[C@@H](CCCN=C(N)N)C(=O)NCC(N)=O)NC(=O)[C@H](CC(N)=O)NC1=O,–,–,inactive,–,inactive,inactive,–,inactive,inactive,inactive,inactive,inactive,inactive,inactive,inactive,inactive,–,–,–,–
NC(=NCCCCCCN=C(N)/N=C(\N)Nc1ccc(Cl)cc1)/N=C(\N)Nc1ccc(Cl)cc1,19.8 µM (active) [middle of 4 runs],–,–,19.4 µM (active) and 43.4 µM (active),–,35.3 µM (active) [middle of 4 runs],–,34.3 µM (active) and inactive,–,–,inactive,–,54 µM (active) and 54.2 µM (active) and inactive,–,inactive,–,–,–,–,–
CCCCCCCCOC(=O)c1ccc(O)cc1,–,–,inactive,–,21.8 µM (active) and 49 µM (active),49 µM (active),inactive,54.8 µM (active),48.8 µM (active),–,–,–,–,–,–,inactive,inactive,–,–,–
CCCC1O[C@@H]2C[C@H]3[C@@H]4CCC5=CC(=O)C=C[C@]5(C)[C@H]4[C@@H](O)C[C@]3(C)[C@]2(C(=O)CO)O1 (some centres undefined),inactive,inactive,inactive,inactive,inactive,inactive,–,inactive,inactive,inactive,inactive,–,inactive,48.6 µM (active),–,–,inactive,inactive,inactive,–
O=c1cc(-c2ccc(O)cc2)oc2cc(O)cc(O)c12,inactive,inactive and 17.4 µM (active),inactive,–,inactive,–,–,inactive,inactive,–,inactive,inactive,inactive,–,–,–,inactive,–,–,–
CC(=O)OCC(C)OC(C)=O (centres undefined),–,inactive,–,inactive,–,inactive,–,inactive,inactive,inactive,inactive,inactive,inactive,inactive,inactive,inactive,inactive,–,inactive,inactive
CCC(C)(C)C1CCCCC1OC(C)=O (centres undefined),54.9 µM (active),–,inactive,–,38.9 µM (active),inactive,–,inactive,inactive,–,inactive,–,inactive,inactive,inactive,inactive,inactive,–,–,–
CSc1ccc(C(=O)c2[nH]c(=O)[nH]c2C)cc1,–,inactive,inactive,inactive,–,inactive,–,inactive,–,inactive,inactive,inactive,inactive,inactive,inactive,inactive,inactive,–,–,–
C1CCCC1,inactive,–,inactive,inactive,inactive,–,–,inactive,–,inactive,inactive,–,inactive,inactive,inactive,inactive,–,–,–,inactive
C/C=C(\C)C(=O)OCc1ccccc1,–,–,inactive,inactive,–,–,–,inactive,inactive,inactive,inactive,inactive,inactive,inactive,inactive,inactive,–,–,–,inactive
